Data as given in the supplement of paper PMC8047044.
Values joined by “and” are separate entries in the source; they are usually repeats but may differ in a detail not shown here. Identical values can stand only once.

The compounds below were run on Neuro-2a (assay: neurite formation score, plate-normalized to DMSO control mean 5.04 (score (0-8 scale)); higher = more or longer neurites). Conditions: 1 µM.
Protocol: (§1)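 Neuro-2a mouse neuroblastoma cells in PLL-coated 96-well plates were pre-treated for 1 h in DMEM(+) with each kinase inhibitor at 1 µM, then switched to serum-free DMEM(-) with inhibitor to induce neurite outgrowth and fixed about 2-3 h later. Three blinded observers scored neurite formation from 0 (no neurites) to 8 (long neurites on almost all cells).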

Compound	neurite formation score
COc1cc(C(=O)NC2CCN(C)CC2)c(F)cc1Nc1ncc2c(n1)N(C1CCCC1)CC(F)(F)C(=O)N2C	5.54
N#CC(=C(/N)Sc1ccccc1N)/C(C#N)=C(\N)Sc1ccccc1N	4.57
CN1CCN(CCOc2cc(OC3CCOCC3)c3c(Nc4c(Cl)ccc5c4OCO5)ncnc3c2)CC1 [Saracatinib (AZD0530)]	4.91
C#Cc1cccc(Nc2ncnc3cc4c(cc23)OCCOCCOCCO4)c1 [Icotinib]	4.8
COc1cc(N2CCC(N3CCN(C)CC3)CC2)ccc1Nc1ncc(Cl)c(Nc2ccccc2S(=O)(=O)C(C)C)n1	2.24
COc1cc(Nc2ncc(F)c(Nc3ccc4c(n3)NC(=O)C(C)(C)O4)n2)cc(OC)c1OC	5.63
CC(C)n1nc(-c2ccc3oc(N)nc3c2)c2c(N)ncnc21	3.96
Cc1cc(NC(=O)c2cccc(NC(=O)/C=C/CN(C)C)c2)ccc1Nc1nccc(-c2cccnc2)n1	5.36
CN1CCN(c2ccc(C(=O)Nc3n[nH]c4ccc(Cc5cc(F)cc(F)c5)cc34)c(NC3CCOCC3)c2)CC1 [Entrectinib]	2.54
Cn1cc(C2=C(c3ccc(Cl)cc3Cl)C(=O)NC2=O)c2ccccc21	4.14
Cn1c(=O)n(-c2ccc(C(C)(C)C#N)cc2)c2c3cc(-c4cnc5ccccc5c4)ccc3ncc21	2.9
COc1cc2c(c(OC)c1OC)-c1c(cc3c(c1OC)OCO3)CC(C)C(C)C2 (configuration not stated) [Schizandrin B]	4.88
COc1cc(CCc2cc(NC(=O)c3ccc(N4CC(C)NC(C)C4)cc3)n[nH]2)cc(OC)c1 (configuration not stated)	3.9
O=[N+]([O-])c1ccc(-c2nc(-c3ccc(F)cc3)c(-c3ccncc3)[nH]2)cc1	3.96
O=C1NCCc2[nH]c(-c3ccncc3)cc21	5.69
COCCOc1ccc2c(c1)ncn2-c1ccc2cccc(N3CCC(N)CC3)c2n1	4.88

What follows are compounds tested on Neuro-2a in the same assay as above. Conditions: 0.1 µM.
Protocol: as §1, with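 “at 0.1” for “at 1”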

Compound	neurite formation score
c1cc(-c2cnn3cc(-c4ccc(OCCN5CCCCC5)cc4)cnc23)ccn1 [Dorsomorphin 2HCl]	3.92
Nc1ccc(-c2ccc3ncc4ccc(=O)n(-c5cccc(C(F)(F)F)c5)c4c3c2)cn1 [Torin 2]	3.42
CN1CCN(c2ccc3nc(-c4c(N)c5c(F)cccc5[nH]c4=O)[nH]c3c2)CC1 [Dovitinib (TKI-258, CHIR-258)]	4.08
COc1cc(C(=O)NC2CCN(C)CC2)c(F)cc1Nc1ncc2c(n1)N(C1CCCC1)CC(F)(F)C(=O)N2C	5.08
COc1cc(N2CCC(N3CCN(C)CC3)CC2)ccc1Nc1ncnc(Nc2ccccc2S(=O)(=O)C(C)C)n1	4.38
N#CC(=C(/N)Sc1ccccc1N)/C(C#N)=C(\N)Sc1ccccc1N	5.71
CCc1cccc(CC)c1NC(=O)N1Cc2[nH]nc(NC(=O)c3ccc(N4CCN(C)CC4)cc3)c2C1	5.09
CN1CCN(CCOc2cc(OC3CCOCC3)c3c(Nc4c(Cl)ccc5c4OCO5)ncnc3c2)CC1 [Saracatinib (AZD0530)]	3.38
C#Cc1cccc(Nc2ncnc3cc4c(cc23)OCCOCCOCCO4)c1 [Icotinib]	5.09
COc1cc(N2CCC(N3CCN(C)CC3)CC2)ccc1Nc1ncc(Cl)c(Nc2ccccc2S(=O)(=O)C(C)C)n1	5.54
C#Cc1cccc(Nc2ncnc3cc(OC)c(OCCCCCCC(=O)NO)cc23)c1	4.25
CNC(=O)c1c(F)cccc1Nc1nc(Nc2cc3c(cc2OC)CCN3C(=O)CN(C)C)nc2[nH]ccc12	4.58
CN(C)C1CCN(C(=O)c2ccc(NC(=O)Nc3ccc(-c4nc(N5CCOCC5)nc(N5CCOCC5)n4)cc3)cc2)CC1	3.09
COc1cc(Nc2ncc(F)c(Nc3ccc4c(n3)NC(=O)C(C)(C)O4)n2)cc(OC)c1OC	4.58
O=C(/C=C/c1ccc(O)c(O)c1)c1ccc(O)cc1O [Butein]	4.38
CN(c1ncccc1CNc1nc(Nc2ccc3c(c2)CC(=O)N3)ncc1C(F)(F)F)S(C)(=O)=O	3.54 and 4.88
CCC(=O)Nc1cccc(Oc2nc(Nc3ccc(N4CCN(C)CC4)cc3OC)ncc2Cl)c1	4.25
Cc1cc(C)c(/C=C2\C(=O)Nc3ccccc32)[nH]1 [Semaxanib (SU5416)]	5.42
CC(C)n1nc(-c2ccc3oc(N)nc3c2)c2c(N)ncnc21	5.25
COc1ccc(S(=O)(=O)N(CCO)c2ccccc2CN(C)C/C=C/c2ccc(Cl)cc2)cc1 [KN-93 Phosphate]	4.42
CCN(CC)CCCC(C)Nc1ccnc2cc(Cl)ccc12 (configuration not stated) [Chloroquine diphosphate]	4.58
